Results taken from PubChem BioAssay (EPA / NIEHS).
“And” between values parts separate entries of the source, which are not always exact repeats. Equal entries are not always repeated. Results filed as inconclusive are left out. The source made the active and inactive calls. How the source made its calls, unless noted: active means hit-call score of the fitted dose curve at least 0.9, where 1 is the maximum; inactive means score below 0.9.

Legend:
[1] = TOX21_p53_BLA_p2_viability: Viability Assessment in the Tox21 HCT-116 p53 Agonism Beta-lactamase Assay, Phase 2 (AID 2283591; active means hit-call score of the fitted dose curve at least 0.9, where 1 is the maximum;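 further: compound exposure lasted 16 h at 37 °C; actives lower the ATP signal meaning cytotoxicity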)
Procedure, shortened: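 HCT116 p53-bla cells, 4000/well, dosed after 5 h plating (217-fold dilution of DMSO stocks) and incubated 16 h at 37C. Viability taken as cellular ATP by CellTiter-Glo luminescence after 30 min RT; signal loss marks cytotoxicity.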

[2] = target: Cellular tumor antigen p53 (Homo sapiens) (UniProt P04637); experiment: TOX21_p53_BLA_p2_ratio: Tox21 HCT-116 p53 Agonism Beta-lactamase Assay, Ratio, Phase 2 (AID 2283592; active means hit-call score of the fitted dose curve at least 0.9, where 1 is the maximum)
Chain of Cellular tumor antigen p53 (Homo sapiens) (P04637 whole entry, looked up): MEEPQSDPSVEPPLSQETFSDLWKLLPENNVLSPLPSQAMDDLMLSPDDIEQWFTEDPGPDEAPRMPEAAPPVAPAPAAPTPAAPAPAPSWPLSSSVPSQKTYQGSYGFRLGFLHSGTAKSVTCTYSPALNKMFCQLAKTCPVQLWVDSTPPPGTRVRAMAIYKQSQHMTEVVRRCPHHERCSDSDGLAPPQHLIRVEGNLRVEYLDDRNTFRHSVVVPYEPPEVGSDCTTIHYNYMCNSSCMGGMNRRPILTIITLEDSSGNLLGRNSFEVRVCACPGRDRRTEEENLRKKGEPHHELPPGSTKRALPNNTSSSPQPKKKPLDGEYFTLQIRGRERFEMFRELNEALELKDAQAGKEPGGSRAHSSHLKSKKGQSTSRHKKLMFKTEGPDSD
Procedure, shortened: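 In this cell-based reporter format, HCT116 cells were dosed with chemicals delivered from DMSO by 217-fold dilution and incubated 16 h at 37C. Emission at 460 and 530 nm after 2 h CCF4-AM loading provided the ratio, fitted upward versus DMSO.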

[3] = TOX21_p53_BLA_p3_viability: Viability Assessment in the Tox21 HCT-116 p53 Agonism Beta-lactamase Assay, Phase 3 (AID 2283593; active means hit-call score of the fitted dose curve at least 0.9, where 1 is the maximum;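 further: cells exposed to compound for 16 h before reading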)
Procedure, shortened: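 HCT116 cells, 4000/well, dosed 5 h after plating by pin transfer (217-fold dilution from DMSO stock) and incubated 16 h at 37C, 5% CO2. Viability read as ATP luminescence with CellTiter-Glo after 30 min at room temperature.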

[4] = target: Cellular tumor antigen p53 (Homo sapiens) (UniProt P04637); experiment: TOX21_p53_BLA_p3_ratio: Tox21 HCT-116 p53 Agonism Beta-lactamase Assay, Ratio, Phase 3 (AID 2283596; active means hit-call score of the fitted dose curve at least 0.9, where 1 is the maximum)
Procedure, shortened: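 HCT116 p53-bla cells (4000/well) given compound in DMSO (217-fold dilution) after 5 h, incubated 16 h at 37C. CCF4-AM substrate 2 h at room temperature; 460/530 nm emission ratio, gain fitted against DMSO.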

[5] = TOX21_p53_BLA_p4_viability: Viability Assessment in the Tox21 HCT-116 p53 Agonism Beta-lactamase Assay, Phase 4 (AID 2283597; active means hit-call score of the fitted dose curve at least 0.9, where 1 is the maximum;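 further: hits lower the luminescence signal meaning cytotoxicity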)
Procedure, shortened: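 We seeded HCT116 p53 reporter cells at 4000/well and waited 5 h. We then added compounds in DMSO at a 217-fold dilution and incubated for 16 h. Viability was read as CellTiter-Glo luminescence after 30 min at RT.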

[6] = TOX21_p53_BLA_p5_viability: Viability Assessment in the Tox21 HCT-116 p53 Agonism Beta-lactamase Assay, Phase 5 (AID 2283600; active means hit-call score of the fitted dose curve at least 0.9, where 1 is the maximum)
Procedure, shortened: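 Compounds, pinned from DMSO at 217-fold dilution, were left on the cells for 16 h. The viability endpoint was ATP content measured by CellTiter-Glo luminescence, where falling signal reflects cytotoxicity.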

[7] = target: Cellular tumor antigen p53 (Homo sapiens) (UniProt P04637); experiment: TOX21_p53_BLA_p4_ratio: Tox21 HCT-116 p53 Agonism Beta-lactamase Assay, Ratio, Phase 4 (AID 2283601; active means hit-call score of the fitted dose curve at least 0.9, where 1 is the maximum)
Procedure, shortened: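 HCT-116 p53 beta-lactamase reporter cells (4000/well) preincubated 5 h, then compound (217-fold dilution of DMSO stock) for 16 h at 37C. CCF4-AM substrate added 2 h at room temperature; 460/530 nm emission ratio fitted upward versus DMSO.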

[8] = CCTE_Shafer_MEA_acute_spike_number: CCTE's Neural Acute Assay for Total Number of Spikes, Shafer Lab (AID 2284008);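 further: curve fitted for decrease in spike count so AC50 reflects inhibitors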
Procedure, shortened: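 Rat cortical cultures, DIV 13/15, 37 C. 40 min baseline rec, cpd 0.03-40 uM, 40 min post-dose rec. Band-pass 300-5000 Hz, spike threshold 8x rms; % change in spike count per well, DMSO neg ctrl, loss-of-signal fit.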

[9] = CCTE_Shafer_MEA_acute_firing_rate_mean: CCTE's Neural Acute Assay for Mean Firing Rate, Shafer Lab (AID 2284009);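 further: analyzed for loss of signal so actives lower firing rate relative to DMSO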
Procedure, shortened: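 Rat primary cortical neurons on 48-well MEA plates, dosed at 0.03-40 uM on DIV 13 or 15; 40 min spontaneous activity recorded at 37 C before and after compound. Spike rate per electrode averaged per well, expressed as percent change from baseline.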

[10] = CCTE_Shafer_MEA_acute_burst_number: CCTE's Neural Acute Assay for Single-Electrode Bursts, Shafer Lab (AID 2284013)
Procedure, shortened: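 Primary rat cortical neurons on 16-electrode MEA wells, treated on DIV 13 or 15 with compound at 0.03-40 uM. Single-electrode burst count from 40-min recordings at 37 C before and after exposure; percent change from baseline per well, DMSO negative control.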

[11] = CCTE_Shafer_MEA_acute_per_burst_spike_number_mean: CCTE's Neural Acute Assay for Average Number of Spikes Per Burst, Shafer Lab (AID 2284015);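 further: hits are decreases in mean spikes per burst versus baseline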
Procedure, shortened: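 Percent change in mean spikes per single-electrode burst is compared between a 40 min baseline and a 40 min recording with compound (0.03-40 uM). Cultures were rat cortical neurons on MEA plates at DIV 13 or 15, recorded at 37 C, with DMSO as the negative control.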

[12] = CCTE_Shafer_MEA_acute_interburst_interval_mean: CCTE's Neural Acute Assay for Mean Interburst Interval, Shafer Lab (AID 2284016);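 further: percent change of mean interburst interval versus each well's own pre-dose baseline; curves fitted for decrease in interburst interval relative to DMSO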
Procedure, shortened: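 Percent change in mean single-electrode interburst interval was calculated per well from 40 min recordings before and after compound (0.03-40 uM). Recordings were made at 37 C on rat cortical cultures at DIV 13 or 15, with spikes detected at 8x rms threshold.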

[13] = CCTE_Shafer_MEA_acute_burst_percentage_mean: CCTE's Neural Acute Assay for Percentage of Spikes in a Burst, Shafer Lab (AID 2284017);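 further: curve fitted for loss of signal so potency reflects decreased burst percentage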
Procedure, shortened: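 Well-level mean burst percentage from a 40-min recording after compound (0.03-40 uM) expressed as percent change from a 40-min baseline at 37C. Cultures: primary rat cortical neurons on MEA, dosed on DIV 13 or 15; fitted downward relative to DMSO.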

[14] = CCTE_Shafer_MEA_acute_burst_percentage_std: CCTE's Neural Acute Assay for Standard Deviation of Burst Percentage, Shafer Lab (AID 2284018);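 further: fitted in the negative direction so actives lower burst percentage SD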
Procedure, shortened: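 Rat primary cortical neurons on 48-well MEAs, DIV 13 or 15, 37 C. 40-min baseline then 40-min recording with compound (0.03-40 uM); well-level SD of per-electrode burst spike percentage, expressed as percent change from baseline.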

[15] = CCTE_Shafer_MEA_acute_per_network_burst_spike_number_mean: CCTE's Neural Acute Assay for Average Number of Spikes in a Network Burst, Shafer Lab (AID 2284019)
Procedure, shortened: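 Rat primary cortical neurons on 48-well MEA at DIV 13 or 15, 37 C; compounds 0.03-40 uM, at least three wells each. 40-min baseline then 40-min exposure recording; percent change in mean spikes per network burst.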

[16] = CCTE_Shafer_MEA_acute_per_network_burst_spike_number_std: CCTE's Neural Acute Assay for Standard Deviation of Number of Spikes in a Network Burst, Shafer Lab (AID 2284020);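 further: fitted for decrease in spike-number SD versus DMSO so actives lower it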
Procedure, shortened: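 Rat primary cortical neurons on 48-well MEA (16 electrodes/well), treated DIV 13 or 15 at 0.03-40 uM, ≥3 wells per compound. 40 min recordings at 37 C before and after dosing; value is percent change in network-burst spike-number SD, negative direction vs DMSO.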

[17] = CCTE_Shafer_MEA_acute_per_network_burst_electrodes_number_mean: CCTE's Neural Acute Assay for Mean Number of Electrodes in a Network Burst, Shafer Lab (AID 2284021);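 further: curves fitted for decreases only so hits reduce electrodes per burst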
Procedure, shortened: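 Readout: % change in mean electrodes active per network burst, post- vs pre-treatment, each well. Spikes detected at 8x rms noise after 300-5000 Hz band-pass; rat cortical cultures, DIV 13/15, compounds 0.03-40 uM, DMSO baseline.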

[18] = CCTE_Shafer_MEA_acute_network_burst_percentage: CCTE's Neural Acute Assay for Percentage of Network Bursts, Shafer Lab (AID 2284022);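 further: curves fitted for loss so actives lower network burst percentage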
Procedure, shortened: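 Rat cortical cultures, DIV 13/15; 20 min equilibration, 40 min baseline, compound 0.03-40 uM, 40 min recording, 37 C. Spikes: 300-5000 Hz band-pass, threshold 8x rms noise. Readout: % change in network-burst spike fraction; loss direction vs DMSO.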

[19] = CCTE_Shafer_MEA_acute_cross_correlation_area: CCTE's Neural Acute Assay for Area of Cross Correlation, Shafer Lab (AID 2284024);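 further: area under pooled inter-electrode spike cross-correlation near zero lag as percent change from own baseline; curves fitted for loss of cross-correlation area so actives lower synchrony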
Procedure, shortened: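 Rat cortical cultures, DIV 13/15, MEA; spikes detected at 8x rms noise (300-5000 Hz band-pass). Compound 0.03-40 uM, ≥3 wells each. Readout: % change in pooled inter-electrode cross-correlation area vs own baseline; DMSO negative control.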

[20] = CCTE_Shafer_MEA_acute_cross_correlation_HWHM: CCTE's Neural Acute Assay for Cross Correlation at Half Width at Half Maximum, Shafer Lab (AID 2284026);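 further: percent change per well from pre-dose baseline in spike cross-correlogram half width; hits are a decrease in cross-correlogram half width relative to DMSO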
Procedure, shortened: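 Read-out: half width at half maximum of action-potential cross-correlogram, percent change versus pre-treatment baseline, fitted in loss direction against DMSO. Rat cortical cultures, DIV 13 or 15, dosed 0.03-40 uM, 40-min recordings at 37 C.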

[21] = CCTE_Shafer_MEA_acute_synchrony_index: CCTE's Neural Acute Assay for Synchrony, Shafer Lab (AID 2284027);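 further: network synchrony index of spontaneous spiking in primary rat cortical neurons on MEAs; fitted for loss of signal so actives lower synchrony relative to DMSO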
Procedure, shortened: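 Primary rat cortical neurons on 16-electrode MEA wells were recorded 40 min at baseline (DIV 13 or 15) and 40 min after compound (0.03-40 uM) at 37 C. Synchrony index (0-1) expressed as percent change from baseline, versus DMSO.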

[22] = CCTE_Shafer_MEA_dev_firing_rate_mean: CCTE's Neural Network Formation Assay for Mean Firing Rate, Shafer Lab (AID 2284031);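 further: curve fitted for loss of firing so AC50 reflects decreased mean firing rate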
Procedure, shortened: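 Primary rat cortical neurons on 48-well, 16-electrode MEAs (PEI-coated, laminin at plating), exposed from day 0 with compound renewed at DIV 5 and 9. Spikes recorded DIV 5, 7, 9, 12; well-mean firing rate collapsed to trapezoidal AUC, loss-of-signal vs DMSO.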

[23] = CCTE_Shafer_MEA_dev_per_burst_spike_percent: CCTE's Neural Network Formation Assay for Percent of Spikes in a Burst, Shafer Lab (AID 2284032);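 further: fitted as a decrease in burst spike percentage below DMSO baseline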
Procedure, shortened: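 Rat primary cortical neurons on 16-electrode MEA wells, dosed from plating day 0 for 12 days with renewal on DIV 5 and 9; spikes-in-bursts percentage averaged over bursting electrodes, collapsed as AUC across days 5, 7, 9, 12; loss direction versus DMSO.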

[24] = CCTE_Shafer_MEA_dev_active_electrodes_number: CCTE's Neural Network Formation Assay for Number of Active Electrodes, Shafer Lab (AID 2284040; active means hit-call score of the fitted dose curve at least 0.9, where 1 is the maximum;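 further: potency for loss of active electrodes versus DMSO so lower counts are hits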)
Procedure, shortened: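 Rat cortical primary cultures, 1.5 x 10^5 cells/well, PEI-coated MEA, laminin drop. Continuous exposure DIV 0–12; full media/compound change DIV 5, 9. Readout: electrodes with mean firing ≥5 spikes/min; AUC across days; loss vs DMSO.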

[25] = CCTE_Shafer_MEA_dev_burst_rate: CCTE's Neural Network Formation Assay for Burst Rate, Shafer Lab (AID 2284042);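 further: potency for loss of burst rate below DMSO control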
Procedure, shortened: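 Exposure ran continuously over 12 days of network development in rat cortical cultures, with compound refreshed during full media changes on DIV 5 and 9. Single-electrode bursts per recording time, well-mean over active electrodes, trapezoidal AUC across days 5–12, fitted downward relative to DMSO.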

Measured: AC50

CN(C)C(=O)C(CCN1CCC(O)(c2ccc(Cl)cc2)CC1)(c1ccccc1)c1ccccc1
inactive: [1] | [2] | [3] | [4] | [6] | [7] | [12] | [15] | [16] | [17] | [18] | [19]
active: [5] 26600 nM | [8] 291 nM | [9] 291 nM | [10] 283 nM | [11] 165 nM | [13] 2270 nM | [14] 68 nM | [20] 2310 nM | [21] 2290 nM | [22] 63.2 nM and 101 nM and 190 nM | [23] 514 nM and 244 nM and 1.49 µM | [24] 385 nM and 196 nM and 1.21 µM | [25] 41.8 nM and 92.4 nM and 335 nM
